This is a sample that favours compounds with a hit; in the whole collection about 18% have one here.
GCN5L2 inh = blocks human GCN5L2 histone acetyltransferase. GCN5L2 HAT assay, ThioGlo1 CoA-SH fluorescence. Potency, µM (top dose mostly 58.9 µM), for inactives: top-dose activity change, negative = inhibition, most hits filed as inhibitors. actives 0.21% (n = 390,000). AID 504327
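GCN5L2 (20nM final) in 50mM HEPES, 0.1mM EDTA pH 7.5, 0.01% Tween-20 was preincubated 15 min at room temperature with compound, then given ThioGlo1 (50uM), H3(1-25) peptide (75uM) and acetyl-CoA (70uM); CoA-thiol fluorescence (Ex340/Em540) was read at 0 and 20 min.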
PLK1 PBD block = blocks phosphopeptide binding to human PLK1 polo-box domain; P53350; Plk1 PBD binding of FITC phosphopeptide, fluorescence polarization; Potency, µM, for inactives: max response, negative = inhibition, usual class: inhibitors; actives 2.8% (n = 360,000); AID 720504; further: series mostly up to about 57 µM; nearly all actives have a fitted effect of over 65% in size
Target sequence (P53350 whole entry, looked up, the tested form may be a part): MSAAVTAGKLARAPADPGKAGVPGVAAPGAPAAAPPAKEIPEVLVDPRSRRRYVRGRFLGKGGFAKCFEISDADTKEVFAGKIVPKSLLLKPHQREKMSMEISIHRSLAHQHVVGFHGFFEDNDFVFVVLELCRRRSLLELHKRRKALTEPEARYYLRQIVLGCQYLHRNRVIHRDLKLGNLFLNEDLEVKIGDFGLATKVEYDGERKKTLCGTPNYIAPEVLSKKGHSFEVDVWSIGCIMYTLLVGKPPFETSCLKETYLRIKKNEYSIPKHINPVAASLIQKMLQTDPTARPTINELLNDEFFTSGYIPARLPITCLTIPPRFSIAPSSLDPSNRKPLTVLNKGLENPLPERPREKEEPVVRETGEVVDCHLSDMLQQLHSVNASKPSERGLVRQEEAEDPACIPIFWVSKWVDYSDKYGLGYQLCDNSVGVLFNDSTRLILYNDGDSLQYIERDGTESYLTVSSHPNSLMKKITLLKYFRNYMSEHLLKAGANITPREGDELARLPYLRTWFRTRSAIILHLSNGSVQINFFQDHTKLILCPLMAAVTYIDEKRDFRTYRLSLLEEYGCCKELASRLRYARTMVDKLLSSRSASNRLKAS
TDP1 block = TDP1 (human) enzyme inhibition; Q9NUW8; recombinant TDP1, AlphaScreen DNA substrate cleavage; Potency, µM (highest dose often 130 µM), inactives show at the top dose activity change, negative = inhibition, hits mostly inhibitors; actives 0.28% (n = 350,000); further: nearly all actives have a fitted effect of over 40% in size
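Steps: enzyme plus compound, 15 min RT; add biotin/phosphotyrosine-FITC oligonucleotide (15 nM final), react 5 min; add donor/acceptor beads (10 ug/ml final), 10 min; read AlphaScreen. Tdp1 at 1 nM final.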
VDR inh = inhibitors of human vitamin D receptor | VDR-SRC2-3 peptide fluorescence polarization, 2 h | AID 504847 | P11473 | actives 0.93% (n = 400,000) | Potency, µM, inactives show max response, negative = inhibition, usual class: inhibitors
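Compounds are added to VDR with labelled SRC2-3 coactivator peptide and held 2 h at room temperature. Inhibition of the VDR–peptide interaction is then read as a change in fluorescence polarization.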
TDP1 cell noCPT = qHTS for Inhibitors of human tyrosyl-DNA phosphodiesterase 1 (TDP1): qHTS in cells in absence of CPT; DT40 Tdp1-/- hTDP1 cells, no CPT, ATP luminescence, 48 h; Potency, µM (highest dose often 46.2 µM), inactives show top-dose activity change, negative = growth inhibition, most hits filed as inhibitors; actives 15% (n = 420,000); AID 686978, 2013; further: nearly all actives have a fitted effect of over 55% in size
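Growth of hTDP1-complemented DT40 Tdp1-knockout cells is measured by ATP luminescence after at least 48 hr compound exposure at 37 °C, with DMSO substituting for the 20 nM CPT used in the parallel screen.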
DT40 TDP1 CPT = growth inhibition of DT40 Tdp1-/-;hTDP1 cells with camptothecin (screen for TDP1 inhibitors); chicken DT40 Tdp1-/-;hTDP1 cells + 20 nM CPT, ATP luminescence, 48 h; Potency, µM (highest dose often 46.2 µM), inactives show at the top dose activity change, negative = growth inhibition, most hits filed as inhibitors; actives 12% (n = 420,000); AID 686979; further: nearly all actives have a fitted effect of over 55% in size
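Cell growth measured by CellTiter-Glo luminescence after a minimum 48 h, 37 C compound exposure with 20 nM CPT in Tdp1-knockout DT40 cells stably expressing hTDP1, seeded 400/well; qHTS titration format.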
* hit, by the source's call; [ ] = remark or other dose. The call rests on the fitted dose curve; in most records, active means well fitted curve in the direction sought with a large enough effect; inconclusive means small, poorly fitted or top-dose-only effect, or another doubt; inactive means no such curve, though single readings can be large; an effect the other way counts as inactive or inconclusive. On the % scale 0 is the no-effect control and ±100 the full control effect; potency means the concentration at half of the fitted maximal effect.

Results for NC(Cc1ccc(Cl)cc1)c1csc(Nc2ccc(C(=O)c3ccccc3)cc2)n1 (configuration not stated) ?
PLK1 PBD block: 2%; TDP1 cell noCPT: 21µM*; DT40 TDP1 CPT: 21µM*

How did COc1ccc2[nH]cc(CCNc3nc(-c4cccnc4)nc4ccccc34)c2c1 do in these assays?
GCN5L2 inh: -16%; VDR inh: -15%; TDP1 cell noCPT: inconclusive; DT40 TDP1 CPT: 23µM*

What do the screens show for `COc1cccc(S(=O)(=O)Nc2ccc(C(O)(C(F)(F)F)C(F)(F)F)cc2)c1`?
PLK1 PBD block: -6%; TDP1 cell noCPT: 16µM*; DT40 TDP1 CPT: 16µM*

What do the screens show for `CCN(CC)CCn1c(=N)n(CC(O)c2ccco2)c2ccccc21` (configuration not stated)?
GCN5L2 inh: -2%; PLK1 PBD block: -18%; TDP1 block: -6%; VDR inh: -6%; TDP1 cell noCPT: inconclusive; DT40 TDP1 CPT: -13%

How did Cc1ccccc1Cn1cc(S(=O)(=O)c2ccc(Cl)cc2)c(=O)c2cc3c(cc21)OCO3 do in these assays?
GCN5L2 inh: -1%; TDP1 block: 4%; VDR inh: -1%; TDP1 cell noCPT: inconclusive; DT40 TDP1 CPT: -15%

Results for CNc1cncc(-c2ccc(O)cc2)n1 ?
PLK1 PBD block: 4%; TDP1 cell noCPT: -29%; DT40 TDP1 CPT: inconclusive

What do the screens show for `CN(C)CCCN=c1cc(-c2ccccc2)oc2ccc(Cl)cc12`?
GCN5L2 inh: -7%; PLK1 PBD block: -2%; TDP1 block: 7%; VDR inh: -8%; TDP1 cell noCPT: inconclusive; DT40 TDP1 CPT: 10µM*

What do the screens show for `COc1ccc(C(CCN(Cc2ccc(OC)c(OC)c2)C(C)=O)C(C)C)cc1` (configuration not stated)?
GCN5L2 inh: -10%; PLK1 PBD block: 8%; VDR inh: 7%; TDP1 cell noCPT: inconclusive; DT40 TDP1 CPT: 18µM*

How did CCOC(=O)C1=C(C)Nc2nc(=S)[nH]n2C1c1ccc(Cl)cc1 (configuration not stated) do in these assays?
GCN5L2 inh: -1%; PLK1 PBD block: 24µM*; TDP1 block: 4%; VDR inh: 79µM*; TDP1 cell noCPT: inconclusive; DT40 TDP1 CPT: inconclusive

How did Clc1ccccc1CSc1nc(NCCc2ccccc2)c2ccccc2n1 do in these assays?
GCN5L2 inh: 0%; TDP1 block: -4%; VDR inh: 4%; TDP1 cell noCPT: 13µM*; DT40 TDP1 CPT: inconclusive

Results for COc1cc(NC(=O)c2ccccc2F)ccc1NC(=O)c1cc2ccccc2o1 ?
GCN5L2 inh: -5%; PLK1 PBD block: -1%; TDP1 block: 1%; VDR inh: 32%; TDP1 cell noCPT: -29%; DT40 TDP1 CPT: inconclusive

How did COc1ccc(NC(=O)c2cccc(S(=O)(=O)N3CCCCCC3)c2)cc1 do in these assays?
GCN5L2 inh: -5%; PLK1 PBD block: 2%; VDR inh: 11%; TDP1 cell noCPT: 15µM*; DT40 TDP1 CPT: inconclusive

How did Cc1ccc(CNC(=O)Cn2c(=O)c3sccc3n(Cc3ccc([N+](=O)[O-])cc3)c2=O)cc1 do in these assays?
GCN5L2 inh: 2%; PLK1 PBD block: 4%; TDP1 block: -1%; VDR inh: 17%; TDP1 cell noCPT: inconclusive; DT40 TDP1 CPT: -24%

Screening data deposited in PubChem by National Center for Advancing Translational Sciences (NCATS).
